AMA1 RON2 block = disrupts binding of P. falciparum AMA1 to RON2; AlphaScreen AMA1-biotinylated RON2 peptide binding; Potency, µM (titrated, usually from 58.2 µM), for inactives: at the highest dose activity change, negative = inhibition, most hits filed as inhibitors; 360,000 tested, 0.2% active; AID 720542;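 also: 0% = vehicle wells and -100% = peptide control; nearly all actives have a fitted effect of over 45% in size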
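AMA1 (3D7) with his tag at 25 nM final met compounds first, then biotinylated RON2 peptide at 25 nM; detection used donor plus acceptor beads, 10 µg/mL apiece, read by AlphaScreen after 30 min at room temperature.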
VACV Venus inh = inhibitors of vaccinia virus (Venus reporter) | Potency, µM (doses to about 36.5 µM), for the others: at the highest dose activity change, negative = inhibition, usual class: inhibitors | Vaccinia virus Venus reporter expression, fluorescence | 330,000 tested, 0.46% active | AID 720580; calls by dose curve; tested in A549 cells; also: nearly all actives have a fitted effect of over 30% in size
Pf growth 48h = P. falciparum growth inhibition at 48 hours (one generation) | P. falciparum luciferase growth in erythrocytes, 48 h | Potency, µM (top dose mostly 28.7 µM), without a hit: at the highest dose activity change, negative = inhibition, actives largely listed as inhibitors | 310,000 tested, 5.9% active
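Luciferase-expressing P. falciparum in infected erythrocytes (2% hematocrit, 0.1% parasitemia final) in RPMI 1640/0.5% Albumax were exposed to compound for 48 hours at 37 C, 5% CO2; growth read as luminescence.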
Pf growth 96h = P. falciparum growth inhibition at 96 hour, primary screen for plastid delayed-death inhibitors; Potency, µM (doses to about 28.7 µM), without a hit: at the top dose activity change, negative = inhibition, hits mostly inhibitors; P. falciparum luciferase reporter growth, 96 h; 320,000 tested, 6.9% active; AID 504834
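Plates of compound plus infected erythrocytes (2% hematocrit, 0.05% parasitemia final) incubate 96 hours, 37 C, 5% CO2. Detection reagent added; reduced luminescence from the parasites' luciferase reporter flags inhibition.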
Vaccinia mCherry = inhibitors of vaccinia virus infection (mCherry reporter signal); Vaccinia virus mCherry reporter infection, fluorescence; Potency, µM (doses to about 36.5 µM), inactives show at the highest dose activity change, negative = inhibition, most hits filed as inhibitors; 310,000 tested, 0.63% active; calls by dose curve; tested in A549 cells; also: nearly all actives have a fitted effect of over 35% in size
Active calls of the source: *; [ ] = another dose, or the depositor's remark. A selection: hits, their analogues and other compounds. The true share with any hit is near 8.7%. Unless noted, calls follow the shape of the dose curve; as a rule, active = well fitted curve in the direction sought with a large enough effect; inconclusive = small, poorly fitted or top-dose-only effect, or another doubt; inactive = no such curve, though single readings can be large; an effect the other way counts as inactive or inconclusive. Unless noted, % is scaled to controls: 0 for no effect and ±100 for the full control effect; potency is read from the fitted curve at half-maximal effect.

What do the screens show for `CCN(CC)S(=O)(=O)c1cccc(-c2cn3cccnc3n2)c1`?
AMA1 RON2 block: -5%; VACV Venus inh: -5%; Pf growth 48h: 4.1µM*; Pf growth 96h: 15µM*; Vaccinia mCherry: -6%

What do the screens show for `c1ccc(C2(Cn3ccc4ccccc43)OCCO2)cc1`?
AMA1 RON2 block: 8%; Pf growth 48h: 13µM*; Pf growth 96h: inconclusive

How did Cn1nnnc1Sc1ncnc2scc(-c3ccc[nH]3)c12 do in these assays?
Pf growth 48h: 10µM*; Pf growth 96h: inconclusive

Results for Cc1oc2ncn(C)c(=O)c2c1C(=O)NCc1ccc(Cl)cc1 ?
VACV Venus inh: -16%; Vaccinia mCherry: -21%

Results for O=C(CSc1nc2sc3c(c2c(=O)[nH]1)CCCC3)Nc1ccccc1F ?
VACV Venus inh: -13%; Vaccinia mCherry: -10%

How did O=[N+]([O-])c1ccc(NC2CCCC2)c2ccncc12 do in these assays?
AMA1 RON2 block: inconclusive; VACV Venus inh: -14%; Pf growth 48h: inconclusive; Pf growth 96h: -13%; Vaccinia mCherry: inconclusive

How did Cc1[nH]c2ccccc2c1C(=O)CN1CCC2(CC1)OCCO2 do in these assays?
AMA1 RON2 block: 22%; VACV Venus inh: -11%; Pf growth 48h: 0.93µM*; Pf growth 96h: 0%; Vaccinia mCherry: -13%

How did COc1ccc(CCNC(=O)C2CCCN(c3nc4c(C)cc(C)cc4s3)C2)cc1OC (stereo not drawn) do in these assays?
VACV Venus inh: -21%; Vaccinia mCherry: -21%

How did COc1ccc(-n2nc(C(=O)NCC(=O)NC3CCCC(C)C3C)c3ccccc3c2=O)c(OC)c1 (stereo not drawn) do in these assays?
AMA1 RON2 block: 12%; VACV Venus inh: 0%; Pf growth 48h: inconclusive; Pf growth 96h: 5.9µM*; Vaccinia mCherry: -12%

What do the screens show for `CCN(CC)c1ccc(/C=C/c2cc(-c3ccccc3)c3ccccc3n2)cc1`?
AMA1 RON2 block: 90%; Pf growth 48h: inconclusive; Pf growth 96h: 12µM*

How did Fc1ccc(Cn2nnnc2C(c2ccc(Cl)cc2)N2CC=C(c3ccc(F)cc3)CC2)cc1 (stereo not drawn) do in these assays?
AMA1 RON2 block: -8%; Pf growth 48h: 12µM*; Pf growth 96h: 46%

What do the screens show for `COc1ccc(-c2c(C)nn3c(C(F)(F)F)cc(-c4ccccc4)nc23)cc1`?
VACV Venus inh: -28%; Vaccinia mCherry: -26%

What do the screens show for `CCOC(=O)c1cnc(-n2nc(C)cc2C)nc1N1CC(C)OC(C)C1` (stereo not drawn)?
AMA1 RON2 block: 80%

How did O=C(CCn1nc(-c2ccc(Cl)cc2)ccc1=O)NCCc1ccccc1 do in these assays?
VACV Venus inh: -12%; Vaccinia mCherry: -5%

What do the screens show for `C1=C(c2cccc3ccccc23)N2CCN=C2S1`?
AMA1 RON2 block: -3%; VACV Venus inh: -31%; Pf growth 48h: inconclusive; Pf growth 96h: 13µM*

How did Cc1ccc(C(=O)CN(C(=O)c2ccc(Cl)cc2)N2C(=O)CCC2=O)cc1 do in these assays?
AMA1 RON2 block: 1%; VACV Venus inh: 6%; Pf growth 48h: 47%; Pf growth 96h: 64%; Vaccinia mCherry: -9%

How did CC(C)c1nn2c(=O)cc(COC(=O)c3ccc(NC(=O)c4ccccc4Cl)cc3)nc2s1 do in these assays?
VACV Venus inh: -8%; Vaccinia mCherry: -17%

Results for CCOC(=O)c1c(C)oc2ccc(O)c(CN3CCCCC3)c12 ?
AMA1 RON2 block: 9%; VACV Venus inh: -21%; Pf growth 48h: 12µM*; Pf growth 96h: 30%; Vaccinia mCherry: -24%

How did Cc1ccc(NC(=O)Cn2cnc3sc(C(=O)NCCN(C)C)c(C)c3c2=O)cc1Cl do in these assays?
Pf growth 48h: inconclusive; Pf growth 96h: 12µM*

Results for COc1cc(CNC(=O)c2cnn(-c3ncc4c(n3)-c3ccccc3CC4)c2C)cc(OC)c1OC ?
VACV Venus inh: -28%; Vaccinia mCherry: inconclusive

Results for COc1ccccc1N1CCN(c2nc3c(S(=O)(=O)c4ccccc4)nnn3c3ccc(Cl)cc23)CC1 ?
VACV Venus inh: -17%; Vaccinia mCherry: -17%

How did C=CCn1c(SCC(=O)N2CC(=O)Nc3ccccc32)nc2scc(-c3ccccc3)c2c1=O do in these assays?
AMA1 RON2 block: 10%; VACV Venus inh: -29%; Pf growth 48h: 8.3µM*; Pf growth 96h: 4.7µM*; Vaccinia mCherry: -18%

How did Cc1c(CN(C)C(=O)c2cc(-c3ccccc3)nc3ccc(Br)cc23)cnn1C do in these assays?
VACV Venus inh: 9%; Vaccinia mCherry: 4%

Results for Cc1ccc(Cn2c(SCC(=O)N3CC(=O)Nc4ccccc43)nc3ccccc3c2=O)cc1 ?
AMA1 RON2 block: 10%; VACV Venus inh: -29%; Pf growth 48h: inconclusive; Pf growth 96h: 13µM*; Vaccinia mCherry: inconclusive

How did Cc1cc(C)n(-c2nc3ccccc3c(=O)n2OCc2ccc(F)cc2)n1 do in these assays?
AMA1 RON2 block: 1%; VACV Venus inh: -20%; Pf growth 48h: inconclusive; Pf growth 96h: 8.3µM*

Results for C=CCCN(C1CCCC1)S(=O)(=O)c1ccccc1Br ?
AMA1 RON2 block: 74%; VACV Venus inh: -24%; Pf growth 48h: inconclusive; Pf growth 96h: 15µM*; Vaccinia mCherry: -8%

Results for Cc1cccc(N2CCN(C(=O)c3ccc(CS(=O)(=O)c4ccccc4C)o3)CC2C)c1 (stereo not drawn) ?
AMA1 RON2 block: -11%; Pf growth 48h: 13µM*; Pf growth 96h: 170%

How did CCOC(=O)c1c(C)oc2ncnc(Nc3ccc(OC)c(OC)c3)c12 do in these assays?
VACV Venus inh: -7%; Vaccinia mCherry: -11%

What do the screens show for `CCOCc1c(C(=O)Nc2cc(OCC)c(N3CCOCC3)cc2OCC)oc2ccccc12`?
AMA1 RON2 block: 2%; VACV Venus inh: -1%; Pf growth 48h: 35%; Pf growth 96h: inconclusive; Vaccinia mCherry: 5%

Results for CCCCCC1CCNCC1 ?
VACV Venus inh: -12%; Vaccinia mCherry: inactive

What do the screens show for `O=C(NCc1ccco1)/C(=C\c1cccs1)NC(=O)c1ccsc1`?
AMA1 RON2 block: 2%[11.6 µM]; VACV Venus inh: -15%; Pf growth 48h: -7%; Pf growth 96h: 11%; Vaccinia mCherry: -12%

What do the screens show for `Cc1cc2cc(CNC(=O)c3ccc(S(=O)(=O)N4CCCC4)cc3)ccc2n1C`?
AMA1 RON2 block: -3%; VACV Venus inh: 7%; Pf growth 48h: inconclusive; Pf growth 96h: 9.3µM*; Vaccinia mCherry: 3%

Screening results from PubChem BioAssay.
